# Assay results published in publication PMC7862700, “An all-to-all approach to the identification of sequence-specific readers for epigenetic DNA modifications on cytosine”.
# Assays:
# Assay in all cases: DAPPL (digital affinity profiling via proximity ligation, sequencing); 10 mM Tris-HCl pH 7.5, 50 mM NaCl, 1 mM DTT, 4% glycerol, room temperature, 30 min; GST-TFs on glutathione beads, 16-mer random dsDNA library, 0.1% formaldehyde crosslink after washing; high values mean tight binding
# FEV = molecular target: T1, FEV (Homo sapiens, UniProt Q99581 1-238); conditions: protein: recombinant; tags: N-terminal GST; dsDNA, one strand shown
# T1 sequence: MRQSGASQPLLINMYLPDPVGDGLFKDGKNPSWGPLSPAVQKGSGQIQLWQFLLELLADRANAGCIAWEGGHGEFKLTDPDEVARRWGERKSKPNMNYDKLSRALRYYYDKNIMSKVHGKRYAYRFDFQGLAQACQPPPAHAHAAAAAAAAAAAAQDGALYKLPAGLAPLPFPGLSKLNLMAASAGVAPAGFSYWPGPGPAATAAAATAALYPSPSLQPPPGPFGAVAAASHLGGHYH
# How it was run: (§1)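 Yeast served to express human transcription factors as GST fusions, which were then captured on glutathione beads and labelled with DNA barcodes. Pooled with a tag-only sample, they were incubated with 200 nmole of a 16-mer random double-stranded DNA library for 30 min at room temperature in Tris/NaCl/DTT/glycerol buffer, washed, crosslinked with 0.1% formaldehyde, ligated by proximity, amplified by PCR and sequenced. Dividing each hexamer's read frequency for a factor by its frequency for the tag-only sample gives the binding signal.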
# ETV5 = ETV5 (Homo sapiens, UniProt P41161 1-510); conditions: protein: recombinant; tags: N-terminal GST; dsDNA, one strand shown
# ETV5, sequence (P41161 whole entry): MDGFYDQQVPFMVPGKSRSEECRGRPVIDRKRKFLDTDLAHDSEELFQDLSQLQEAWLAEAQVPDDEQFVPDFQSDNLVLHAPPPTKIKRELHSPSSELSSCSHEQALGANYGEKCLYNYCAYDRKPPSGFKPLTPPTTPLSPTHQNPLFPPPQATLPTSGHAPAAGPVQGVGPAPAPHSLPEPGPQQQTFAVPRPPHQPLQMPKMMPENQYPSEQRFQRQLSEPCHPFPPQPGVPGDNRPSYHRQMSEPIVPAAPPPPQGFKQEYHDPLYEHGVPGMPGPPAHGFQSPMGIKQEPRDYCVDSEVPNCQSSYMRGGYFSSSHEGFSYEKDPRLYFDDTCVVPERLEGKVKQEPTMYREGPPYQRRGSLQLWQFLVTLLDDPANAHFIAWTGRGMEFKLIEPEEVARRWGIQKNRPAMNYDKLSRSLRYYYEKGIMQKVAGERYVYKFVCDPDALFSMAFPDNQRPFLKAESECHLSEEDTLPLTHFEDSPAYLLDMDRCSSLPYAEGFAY
# How it was run: as §1
# HSF1 = HSF1 (Homo sapiens, UniProt Q00613 1-529); conditions: protein: recombinant; tags: N-terminal GST; chain copies: 3; dsDNA, one strand shown
# HSF1, sequence (Q00613 whole entry): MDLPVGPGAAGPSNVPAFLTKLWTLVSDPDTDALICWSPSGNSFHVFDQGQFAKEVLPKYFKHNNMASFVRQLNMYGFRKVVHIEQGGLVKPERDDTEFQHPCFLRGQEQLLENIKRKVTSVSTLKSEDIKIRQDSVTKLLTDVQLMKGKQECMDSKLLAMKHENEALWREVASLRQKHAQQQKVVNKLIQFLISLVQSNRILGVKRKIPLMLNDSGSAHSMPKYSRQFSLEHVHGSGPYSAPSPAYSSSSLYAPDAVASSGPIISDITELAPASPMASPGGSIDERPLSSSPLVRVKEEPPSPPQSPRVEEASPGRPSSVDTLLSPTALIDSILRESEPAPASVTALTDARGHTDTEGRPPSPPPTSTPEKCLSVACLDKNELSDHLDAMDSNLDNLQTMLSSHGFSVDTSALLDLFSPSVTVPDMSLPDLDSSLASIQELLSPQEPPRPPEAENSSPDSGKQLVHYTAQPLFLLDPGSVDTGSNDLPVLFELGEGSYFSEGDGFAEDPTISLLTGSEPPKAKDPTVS
# How it was run: as §1
# SPIC = molecular target: T2, SPIC (Homo sapiens, UniProt Q8N5J4 1-248); conditions: protein: recombinant; tags: N-terminal GST; dsDNA, one strand shown
# T2 sequence: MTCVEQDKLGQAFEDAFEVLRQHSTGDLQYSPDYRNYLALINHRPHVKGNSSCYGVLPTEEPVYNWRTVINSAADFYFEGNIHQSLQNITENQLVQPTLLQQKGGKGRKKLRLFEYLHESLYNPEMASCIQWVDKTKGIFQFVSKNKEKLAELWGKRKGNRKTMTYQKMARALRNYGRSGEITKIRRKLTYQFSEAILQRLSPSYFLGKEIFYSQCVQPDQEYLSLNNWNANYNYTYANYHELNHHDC
# How it was run: as §1
# ELF4 = ELF4 (Homo sapiens, UniProt Q99607 1-663); conditions: protein: recombinant; tags: N-terminal GST; dsDNA, one strand shown
# ELF4, sequence (Q99607 whole entry): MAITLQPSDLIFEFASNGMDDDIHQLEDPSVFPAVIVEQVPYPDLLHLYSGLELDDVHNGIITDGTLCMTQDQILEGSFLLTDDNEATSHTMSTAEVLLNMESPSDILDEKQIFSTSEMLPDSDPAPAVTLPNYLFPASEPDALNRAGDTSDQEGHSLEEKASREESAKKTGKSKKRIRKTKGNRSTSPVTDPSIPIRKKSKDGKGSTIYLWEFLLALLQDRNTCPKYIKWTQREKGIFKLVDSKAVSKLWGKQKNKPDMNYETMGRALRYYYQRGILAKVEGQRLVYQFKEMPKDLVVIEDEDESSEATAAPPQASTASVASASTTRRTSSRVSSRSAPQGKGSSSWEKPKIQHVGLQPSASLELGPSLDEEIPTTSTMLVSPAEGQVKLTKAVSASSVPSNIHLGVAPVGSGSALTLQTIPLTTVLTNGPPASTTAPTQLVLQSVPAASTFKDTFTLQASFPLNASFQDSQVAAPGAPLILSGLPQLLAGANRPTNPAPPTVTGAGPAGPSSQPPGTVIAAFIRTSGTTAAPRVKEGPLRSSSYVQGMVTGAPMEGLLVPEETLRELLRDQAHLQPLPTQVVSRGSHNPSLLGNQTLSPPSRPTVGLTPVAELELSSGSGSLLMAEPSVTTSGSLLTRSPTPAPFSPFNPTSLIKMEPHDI
# How it was run: as §1
# ELK4 = molecular target: T3, ELK4 (Homo sapiens, UniProt P28324-2 1-405); conditions: protein: recombinant; tags: N-terminal GST; dsDNA, one strand shown
# T3 sequence: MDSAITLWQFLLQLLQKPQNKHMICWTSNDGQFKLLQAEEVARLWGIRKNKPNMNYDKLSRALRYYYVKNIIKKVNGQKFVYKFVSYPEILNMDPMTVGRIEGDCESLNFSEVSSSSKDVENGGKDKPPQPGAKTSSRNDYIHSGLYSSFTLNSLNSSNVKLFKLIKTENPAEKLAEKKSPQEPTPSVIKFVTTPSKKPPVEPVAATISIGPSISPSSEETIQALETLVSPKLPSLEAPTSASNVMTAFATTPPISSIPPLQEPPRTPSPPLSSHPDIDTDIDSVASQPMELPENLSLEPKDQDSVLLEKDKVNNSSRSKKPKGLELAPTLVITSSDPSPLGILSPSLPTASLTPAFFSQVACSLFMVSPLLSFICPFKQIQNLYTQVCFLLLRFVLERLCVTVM
# How it was run: as §1
# ETV2 = molecular target: T4, ETV2 (Homo sapiens, UniProt O00321 1-342); conditions: protein: recombinant; tags: N-terminal GST; dsDNA, one strand shown
# T4 sequence: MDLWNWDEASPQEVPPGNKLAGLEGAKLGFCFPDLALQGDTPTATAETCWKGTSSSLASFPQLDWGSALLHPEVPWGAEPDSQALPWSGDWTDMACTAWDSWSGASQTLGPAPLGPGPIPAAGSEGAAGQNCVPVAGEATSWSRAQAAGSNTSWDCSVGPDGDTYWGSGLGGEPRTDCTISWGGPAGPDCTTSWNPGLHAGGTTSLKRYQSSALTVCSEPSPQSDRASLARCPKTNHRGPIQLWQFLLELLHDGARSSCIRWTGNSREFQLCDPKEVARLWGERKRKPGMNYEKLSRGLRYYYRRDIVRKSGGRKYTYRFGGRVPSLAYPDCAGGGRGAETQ
# How it was run: as §1
# ELF3 = molecular target: T5, ELF3 (Homo sapiens, UniProt P78545 1-371); conditions: protein: recombinant; tags: N-terminal GST; dsDNA, one strand shown
# T5 sequence: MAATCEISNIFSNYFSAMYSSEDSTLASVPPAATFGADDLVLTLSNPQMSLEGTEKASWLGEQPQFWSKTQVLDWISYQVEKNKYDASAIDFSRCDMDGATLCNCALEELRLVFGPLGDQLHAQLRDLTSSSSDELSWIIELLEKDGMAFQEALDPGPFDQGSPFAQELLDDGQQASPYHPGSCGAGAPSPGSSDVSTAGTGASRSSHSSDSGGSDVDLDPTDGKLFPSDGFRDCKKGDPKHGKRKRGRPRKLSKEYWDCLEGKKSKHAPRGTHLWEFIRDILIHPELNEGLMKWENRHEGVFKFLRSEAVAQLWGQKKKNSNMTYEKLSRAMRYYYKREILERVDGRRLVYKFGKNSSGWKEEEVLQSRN
# How it was run: as §1
# CRX = CRX (Homo sapiens, UniProt O43186 1-299); conditions: protein: recombinant; tags: N-terminal GST; dsDNA, one strand shown
# CRX, sequence (O43186 whole entry): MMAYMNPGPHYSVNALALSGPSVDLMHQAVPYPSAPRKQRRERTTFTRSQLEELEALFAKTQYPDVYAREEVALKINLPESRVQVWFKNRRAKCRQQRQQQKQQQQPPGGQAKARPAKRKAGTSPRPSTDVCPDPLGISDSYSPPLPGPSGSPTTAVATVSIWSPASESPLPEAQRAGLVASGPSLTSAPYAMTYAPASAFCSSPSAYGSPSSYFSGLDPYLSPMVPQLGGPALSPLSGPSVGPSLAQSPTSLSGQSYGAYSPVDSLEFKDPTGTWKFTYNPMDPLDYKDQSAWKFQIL
# How it was run: as §1
# ETV1 = ETV1 (Homo sapiens, UniProt P50549 1-477); conditions: protein: recombinant; tags: N-terminal GST; dsDNA, one strand shown
# ETV1, sequence (P50549 whole entry): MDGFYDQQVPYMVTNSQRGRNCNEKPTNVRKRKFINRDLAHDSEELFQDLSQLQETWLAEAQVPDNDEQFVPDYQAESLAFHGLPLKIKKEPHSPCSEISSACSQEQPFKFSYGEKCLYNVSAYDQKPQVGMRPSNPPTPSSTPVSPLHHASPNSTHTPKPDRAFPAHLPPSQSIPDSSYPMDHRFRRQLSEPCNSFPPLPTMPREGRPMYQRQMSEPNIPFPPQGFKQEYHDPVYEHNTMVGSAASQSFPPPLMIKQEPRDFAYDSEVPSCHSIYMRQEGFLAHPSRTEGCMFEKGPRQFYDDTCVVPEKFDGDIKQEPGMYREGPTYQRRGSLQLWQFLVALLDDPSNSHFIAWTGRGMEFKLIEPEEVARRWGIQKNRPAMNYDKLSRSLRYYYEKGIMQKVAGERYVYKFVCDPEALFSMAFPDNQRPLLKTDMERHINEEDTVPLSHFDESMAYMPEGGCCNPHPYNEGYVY
# How it was run: as §1
# ERF = molecular target: T6, ERF (Homo sapiens, UniProt P50548 1-548); conditions: protein: recombinant; tags: N-terminal GST; dsDNA, one strand shown
# T6 sequence: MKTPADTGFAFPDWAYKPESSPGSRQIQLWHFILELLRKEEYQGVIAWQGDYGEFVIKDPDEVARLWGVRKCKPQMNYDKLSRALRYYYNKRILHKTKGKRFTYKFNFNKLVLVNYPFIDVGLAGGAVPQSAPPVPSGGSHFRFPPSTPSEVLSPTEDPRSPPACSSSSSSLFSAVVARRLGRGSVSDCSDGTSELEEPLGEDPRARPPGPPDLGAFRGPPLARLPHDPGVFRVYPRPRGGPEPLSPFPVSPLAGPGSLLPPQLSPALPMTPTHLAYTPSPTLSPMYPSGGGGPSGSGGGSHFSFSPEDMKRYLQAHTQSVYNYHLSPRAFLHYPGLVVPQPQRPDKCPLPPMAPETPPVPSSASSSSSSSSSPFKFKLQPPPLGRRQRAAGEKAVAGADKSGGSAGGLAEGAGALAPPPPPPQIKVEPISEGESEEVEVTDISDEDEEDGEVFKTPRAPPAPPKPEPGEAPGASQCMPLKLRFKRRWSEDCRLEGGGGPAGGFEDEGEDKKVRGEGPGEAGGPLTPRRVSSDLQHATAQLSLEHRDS
# How it was run: as §1
# ETV3L = molecular target: T7, ETV3L (Homo sapiens, UniProt Q6ZN32 1-361); conditions: protein: recombinant; tags: N-terminal GST; dsDNA, one strand shown
# T7 sequence: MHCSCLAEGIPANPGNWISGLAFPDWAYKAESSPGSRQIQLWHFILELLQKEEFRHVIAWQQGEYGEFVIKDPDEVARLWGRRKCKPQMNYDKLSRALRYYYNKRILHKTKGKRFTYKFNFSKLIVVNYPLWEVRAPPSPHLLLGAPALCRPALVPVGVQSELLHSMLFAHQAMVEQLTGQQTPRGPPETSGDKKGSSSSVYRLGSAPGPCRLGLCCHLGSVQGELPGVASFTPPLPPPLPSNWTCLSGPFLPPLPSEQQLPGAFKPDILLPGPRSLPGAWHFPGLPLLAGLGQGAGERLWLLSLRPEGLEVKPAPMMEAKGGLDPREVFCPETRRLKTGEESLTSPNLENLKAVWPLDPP
# How it was run: as §1
# ETS2 = molecular target: T8, ETS2 (Homo sapiens, UniProt P15036 1-469); conditions: protein: recombinant; tags: N-terminal GST; dsDNA, one strand shown
# T8 sequence: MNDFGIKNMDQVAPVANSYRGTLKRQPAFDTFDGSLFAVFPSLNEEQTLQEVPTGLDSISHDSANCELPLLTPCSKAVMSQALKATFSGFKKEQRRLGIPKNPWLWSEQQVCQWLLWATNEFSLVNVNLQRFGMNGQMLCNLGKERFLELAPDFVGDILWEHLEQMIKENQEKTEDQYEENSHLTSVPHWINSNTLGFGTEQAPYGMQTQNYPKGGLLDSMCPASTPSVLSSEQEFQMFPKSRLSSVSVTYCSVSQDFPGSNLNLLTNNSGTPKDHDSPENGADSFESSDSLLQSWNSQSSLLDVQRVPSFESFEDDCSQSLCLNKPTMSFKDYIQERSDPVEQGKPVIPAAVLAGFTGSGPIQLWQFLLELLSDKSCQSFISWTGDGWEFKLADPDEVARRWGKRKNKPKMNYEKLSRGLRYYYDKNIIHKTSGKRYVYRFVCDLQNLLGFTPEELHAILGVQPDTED
# How it was run: as §1
# SPDEF = molecular target: T9, SPDEF (Homo sapiens, UniProt O95238 1-335); conditions: protein: recombinant; tags: N-terminal GST; dsDNA, one strand shown
# T9 sequence: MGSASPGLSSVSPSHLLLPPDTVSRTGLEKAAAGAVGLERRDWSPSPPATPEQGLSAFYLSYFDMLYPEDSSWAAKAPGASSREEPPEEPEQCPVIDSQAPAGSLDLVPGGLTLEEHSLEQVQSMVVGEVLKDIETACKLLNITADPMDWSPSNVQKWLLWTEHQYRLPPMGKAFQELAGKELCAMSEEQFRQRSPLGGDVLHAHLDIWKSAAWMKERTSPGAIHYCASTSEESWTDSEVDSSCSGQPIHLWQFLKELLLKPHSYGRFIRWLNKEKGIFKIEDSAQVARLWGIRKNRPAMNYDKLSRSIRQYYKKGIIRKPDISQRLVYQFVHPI
# How it was run: as §1
# ETV7 = molecular target: T10, ETV7 (Homo sapiens, UniProt Q9Y603 1-341); conditions: protein: recombinant; tags: N-terminal GST; dsDNA, one strand shown
# T10 sequence: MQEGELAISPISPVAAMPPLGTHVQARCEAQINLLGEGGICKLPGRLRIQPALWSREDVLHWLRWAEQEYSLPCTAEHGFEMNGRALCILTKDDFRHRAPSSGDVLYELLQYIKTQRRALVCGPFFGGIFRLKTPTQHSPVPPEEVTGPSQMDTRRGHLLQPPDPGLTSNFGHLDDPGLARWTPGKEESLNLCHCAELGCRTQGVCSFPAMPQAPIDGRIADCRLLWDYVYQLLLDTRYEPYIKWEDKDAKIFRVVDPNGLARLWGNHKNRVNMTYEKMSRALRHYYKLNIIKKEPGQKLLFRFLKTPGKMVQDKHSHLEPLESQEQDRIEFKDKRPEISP
# How it was run: as §1
# ELF5 = molecular target: T11, ELF5 (Homo sapiens, UniProt Q9UKW6-2 1-255); conditions: protein: recombinant; tags: N-terminal GST; dsDNA, one strand shown
# T11 sequence: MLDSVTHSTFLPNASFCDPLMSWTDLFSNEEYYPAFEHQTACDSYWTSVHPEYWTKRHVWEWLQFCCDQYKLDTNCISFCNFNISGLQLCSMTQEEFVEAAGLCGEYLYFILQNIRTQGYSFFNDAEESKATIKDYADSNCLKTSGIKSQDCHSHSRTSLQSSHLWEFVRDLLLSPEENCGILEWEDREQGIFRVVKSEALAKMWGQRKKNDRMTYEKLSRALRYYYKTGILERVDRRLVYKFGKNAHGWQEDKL
# How it was run: as §1
# ETV3 = molecular target: T12, ETV3 (Homo sapiens, UniProt P41162-2 1-143); conditions: protein: recombinant; tags: N-terminal GST; dsDNA, one strand shown
# T12 sequence: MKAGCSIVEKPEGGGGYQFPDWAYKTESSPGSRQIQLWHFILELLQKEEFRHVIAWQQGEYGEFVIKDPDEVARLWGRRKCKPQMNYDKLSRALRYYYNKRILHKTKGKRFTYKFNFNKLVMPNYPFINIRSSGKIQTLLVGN
# How it was run: as §1
# ETV6 = ETV6 (Homo sapiens, UniProt P41212 1-452); conditions: protein: recombinant; tags: N-terminal GST; dsDNA, one strand shown
# ETV6, sequence (P41212 whole entry): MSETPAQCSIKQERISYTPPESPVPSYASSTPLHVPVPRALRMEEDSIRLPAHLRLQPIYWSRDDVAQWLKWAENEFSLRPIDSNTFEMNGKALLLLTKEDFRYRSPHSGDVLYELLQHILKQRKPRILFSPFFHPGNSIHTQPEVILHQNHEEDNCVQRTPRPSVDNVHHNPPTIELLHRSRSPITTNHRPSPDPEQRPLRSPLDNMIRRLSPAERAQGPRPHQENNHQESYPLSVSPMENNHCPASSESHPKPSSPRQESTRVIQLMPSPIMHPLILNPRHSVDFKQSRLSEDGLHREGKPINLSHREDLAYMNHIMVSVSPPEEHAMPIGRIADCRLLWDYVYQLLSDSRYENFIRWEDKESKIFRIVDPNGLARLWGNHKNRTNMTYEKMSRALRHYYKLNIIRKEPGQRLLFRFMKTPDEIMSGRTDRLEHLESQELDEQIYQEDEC
# How it was run: as §1
sequence,measurement,setting,value
TCGCCT,binding signal,FEV,"1.28 fold enrichment (6-mer frequency, TF over GST control)"
same,binding signal,ETV5,"1.3 fold enrichment (6-mer frequency, TF over GST control)"
same,binding signal,HSF1,"1.3 fold enrichment (6-mer frequency, TF over GST control)"
same,binding signal,SPIC,"1.22 fold enrichment (6-mer frequency, TF over GST control)"
same,binding signal,ELF4,"1.27 fold enrichment (6-mer frequency, TF over GST control)"
same,binding signal,ELK4,"1.5 fold enrichment (6-mer frequency, TF over GST control)"
same,binding signal,ETV2,"1.3 fold enrichment (6-mer frequency, TF over GST control)"
same,binding signal,ELF3,"1.31 fold enrichment (6-mer frequency, TF over GST control)"
same,binding signal,CRX,"1.32 fold enrichment (6-mer frequency, TF over GST control)"
same,binding signal,ETV1,"1.41 fold enrichment (6-mer frequency, TF over GST control)"
same,binding signal,ERF,"1.27 fold enrichment (6-mer frequency, TF over GST control)"
same,binding signal,ETV3L,"1.23 fold enrichment (6-mer frequency, TF over GST control)"
same,binding signal,ETS2,"1.24 fold enrichment (6-mer frequency, TF over GST control)"
same,binding signal,SPDEF,"1.13 fold enrichment (6-mer frequency, TF over GST control)"
same,binding signal,ETV7,"1.15 fold enrichment (6-mer frequency, TF over GST control)"
same,binding signal,ELF5,"1.33 fold enrichment (6-mer frequency, TF over GST control)"
same,binding signal,ETV3,"1.22 fold enrichment (6-mer frequency, TF over GST control)"
same,binding signal,ETV6,"1.32 fold enrichment (6-mer frequency, TF over GST control)"
